Records with an inconclusive call do not appear. Values without a mark were called inactive. Active and inactive are the calls of the source. Calls follow the shape of the dose curve; as a rule, active = well fitted cell-killing curve with a large enough effect in the repeat runs (not every such curve was filed as active); inconclusive = weak or mixed curves, or effect the other way; inactive = no such curve, though single readings can be large or run the other way.
assay: qHTS assay to identify small molecule antagonists of the estrogen related receptor signaling pathway with the pleiotropic PPARgamma coactivator (PGC) from Tox21 10K library - cell viability counter screen (AID 1224840); conditions: PGC/ERR reporter cells viability, CellTiter-Fluor, 17.5 h; series mostly up to 92.4 µM; viability change, negative = cytotoxic: at the top concentration; also: nearly all actives have a fitted effect of over 40% in size
Description: National Center for Advancing Translational Sciences [NCATS]
NIH Chemical Genomics Center [NCGC]
U.S. Environmental Protection Agency [EPA]
National Institutes of Environmental Health Sciences [NIEHS]
National Toxicology Program [NTP]
U.S. Food and Drug Administration [FDA]
Estrogen related receptors (ERRs), the first orphan nuclear receptors discovered, play an important role in the control of cellular energy metabolism. ERRs are required for high-energy production in response to the environmental challenges. The pleiotropic PPARgamma coactivator (PGC) is a major partner of ERR and a key regulator in energy homeostasis. Together they have been implicated in the etiology of metabolic disorders such as Type 2 diabetes and metabolic syndrome. ERR-alpha was also identified as an adverse marker for breast cancer progression; ERR-alpha-positive tumors have a poor prognosis. To screen and to identify environmental compounds that perturb the ERR and PGC/ERR signaling pathways could provide valuable information for potential therapeutic or preventive measures in the treatment of metabolic disease. To differentiate true PGC/ERR antagonists or agonist from cytotoxic substances, the assay is multiplexed with cell viability assay.
Tox21 Assay Protocol Summary:
The PGC/ERR cells were dispensed at 2,000 cells/5 ul/well in 1536-well white plates using a Multidrop dispenser. After the assay plates were incubated at a 37 C/5% CO2 incubator for 6 hours, 23 nL of compounds dissolved in DMSO, positive and negative controls or DMSO only was transferred to the assay plate by a pin tool. The plates were incubated at 37 C for 17.5 hours. 1 ul/well of CellTiter-Fluor reagent was added into the assay plates using a Flying Reagent Dispenser. After 30-minute incubation at 37 C/5% CO2, the fluorescence intensity in the plates was measured using a ViewLux plate reader.
% is scaled to controls: 0 for no effect and ±100 for the full control effect; potency is read from the fitted curve at half-maximal effect.

Work on CO[C@@H]1[C@H](OC(=O)NC(=O)CCl)CC[C@]2(CO2)[C@H]1[C@@]1(C)O[C@@H]1CC=C(C)C yielded a viability change, negative = cytotoxic of -8.92% [at 19 µM].

Compared with CN1C(=O)C(O)N=C(c2ccccc2)c2cc(Cl)ccc21 (stereo not given), CCOP(=S)(Oc1ccc([N+](=O)[O-])cc1)c1ccccc1 (stereo not given) is higher in “viability change, negative = cytotoxic” value: -11.4% for the first, -0.968% for the second.

First: Cc1c(F)c(F)c(COC(=O)C2C(/C=C(\Cl)C(F)(F)F)C2(C)C)c(F)c1F (stereo not given)
Second: CCOC(=O)COc1cc(-c2nn(C)c(OC(F)F)c2Cl)c(F)cc1Cl
The “viability change, negative = cytotoxic” value of the first is higher: 1.1% for the first, 1.06% for the second.

Going from CCOc1ccc(C(C)(C)COCc2cccc(Oc3ccccc3)c2)cc1 to CCCCC(CC)COP(=O)(Oc1ccccc1)Oc1ccccc1 (stereo not given), the “viability change, negative = cytotoxic” value falls from 2.33% to -0.256%.

Going from COC(C)(C)CCC[C@H](C)C/C=C/C(C)=C/C(=O)OC(C)C to C=CC(=O)OC(C)(C)C, the “viability change, negative = cytotoxic” value rises from -7.77% to 2.19%.

First: Cl/C=C\C[N+]12CN3CN(CN(C3)C1)C2
Second: CC/C(=N\OC/C=C/Cl)C1=C(O)CC(C2CCOCC2)CC1=O (stereo not given)
The “viability change, negative = cytotoxic” value of the first is lower: 1.41% for the first, 5.78% for the second.

First: CCCN(CCCl)c1c([N+](=O)[O-])cc(C(F)(F)F)cc1[N+](=O)[O-]
Second: COc1c(C(C)(C)C)cc([N+](=O)[O-])c(C)c1[N+](=O)[O-]
The “viability change, negative = cytotoxic” value of the first is lower: -5.35% for the first, 2.7% for the second.

First: CNP(=O)(OC)Oc1ccc(C(C)(C)C)cc1Cl (stereo not given)
Second: COc1cc(Cl)c(OC)cc1Cl
The “viability change, negative = cytotoxic” value of the first is lower: -16.6% for the first, 4.68% for the second.

Going from Nc1nc(N)nc(N)n1 to Clc1cc(Cl)c(Cl)c(Cl)c1, the “viability change, negative = cytotoxic” value rises from -0.373% to 3.24%.

Compared with C=CCC1([C@H](C)CCC)C(=O)NC(=O)NC1=O, CCCCN(N=O)C(=N)N[N+](=O)[O-] is lower in “viability change, negative = cytotoxic” value: 6.8% for the first, -12.3% for the second.

First: Cc1ccccc1CCl
Second: O=[N+]([O-])c1ccccc1CCl
The “viability change, negative = cytotoxic” value of the first is higher: 1.43% for the first, -3.9% for the second.

Going from NCCCNCCCN to CCC(Br)(CC)C(=O)NC(N)=O, the “viability change, negative = cytotoxic” value rises from -5.71% to 5.77%.

First: COc1nn(C(=O)NS(=O)(=O)c2ccccc2OC(F)(F)F)c(=O)n1C
Second: O=C(Nc1ccccc1)Nc1cnns1
The “viability change, negative = cytotoxic” value of the first is higher: 6.88% for the first, -15.8% for the second.

First: N#C/C(N)=C(/N)C#N
Second: NNC(=O)c1cccnc1
The “viability change, negative = cytotoxic” value of the first is higher: 1.39% for the first, 1.13% for the second.

First: BrCC(Br)C1CCC(Br)C(Br)C1 (stereo not given)
Second: O=C(OC1CCCCC1)c1ccccc1C(=O)OC1CCCCC1
The “viability change, negative = cytotoxic” value of the first is higher: -0.914% for the first, -18.3% for the second.

For II, the “viability change, negative = cytotoxic” value was -18.2%.

Compared with CN1C(=O)NC(=O)C(C)(C2=CCCCC2)C1=O (stereo not given), C=CC[C@]1(O)CC[C@H]2[C@@H]3CCC4=CC(=O)CCC4=C3C=C[C@@]21C is lower in “viability change, negative = cytotoxic” value: -4.09% [at 42.5 µM] for the first, -30.4% [at 42.5 µM] for the second.

First: C[C@@H]1CC[C@H]2[C@@H](C)C(=O)O[C@@H]3O[C@@]4(C)CC[C@@H]1[C@]32OO4
Second: C[C@]12CC[C@H]3[C@@H](CCC4=CC(=O)CC[C@@H]43)[C@@H]1CC[C@@H]2OC(=O)CCC1CCCCC1
The “viability change, negative = cytotoxic” value of the first is lower: -5.38% [at 42.5 µM] for the first, 5.71% [at 42.5 µM] for the second.

Going from COC(=O)c1cncn1C(C)c1ccccc1 (stereo not given) to O=C1NCN(c2ccccc2)C12CCN(CCCOc1ccc(F)cc1)CC2, the “viability change, negative = cytotoxic” value falls from 0.93% [at 42.5 µM] to -29% [at 42.5 µM].

For Brc1ccc(Oc2ccccc2)cc1, the Potency was “inactive”.
With [CH3][Sn]([CH3])([Cl])[Cl] the Potency was “inactive”.
For O=C(Nc1ccccc1)Nc1ccnc(Cl)c1, the Potency was 61.1 µM (active).
For Cc1ccc(-c2c(Cl)nc(C#N)n2S(=O)(=O)N(C)C)cc1, the Potency was 61.1 µM (active).
